Assay outcomes (PubChem)
TbPYK inhibitor: inhibitors of Trypanosoma brucei pyruvate kinase; TbPYK enzyme, Kinase-Glo Plus ATP luminescence, 45 min; Potency, µM (titrated, usually from 76.8 µM), for the others: top-dose activity, negative = inhibition, usual class: inhibitors; Q57TT1; 410,000 compounds, 0.12% hits; note: potency is the fitted concentration of half-maximal effect; % is set by controls: 0 for no effect and ±100 for the full control effect; nearly all actives have a fitted effect of over 50% in size
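Luminescent Kinase-Glo Plus end-point after 45 min room-temperature reaction of T. brucei pyruvate kinase started with 130 uM ADP (final). Buffer TEA 50 mM pH 7.2 with KCl, MgCl2, BSA, Tween-20; titration-based qHTS with fitted concentration-effect curves.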
RE007 growth inh: less growth of the S. pombe RE007 Vpr strain | S. pombe RE007 Vpr strain, BacTiter-Glo ATP luminescence, 24 h | Potency, µM (highest dose often 92.2 µM), for inactives: at the top dose activity change, negative = less growth, hits mostly inhibitors | 360,000 compounds, 0.21% hits | AID 651644; active = well fitted falling curve with a large enough effect; inconclusive = small, poorly fitted or top-dose-only effect; inactive = no such curve, though single readings can be large or run the other way; note: potency is the fitted concentration of half-maximal effect; % is set by controls: 0 for no effect and ±100 for the full control effect; nearly all actives have a fitted effect of over 50% in size
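Fission yeast RE007 carrying one integrated HIV-1 vpr copy, seeded at OD 0.01 in PMG+AL medium with 23 nL pinned compound. Grown 24 h at 30 degrees; viability read by BacTiter-Glo luminescence after 5 min.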
Shiga inhibitor: blocks Shiga toxin action in Vero cells; 290,000 compounds, 9.2% hits; Vero cells, Shiga toxin protein synthesis inhibition reporter; AID 2315; inhibition, % at 38.7 µM; in the data active = inhibition mostly above about 28%, no sharp cut-off; inactive = mostly below about 43%; note: 0% is about no effect
LmPK inhibitor: inhibitors of Leishmania mexicana pyruvate kinase. Q27686. purified LmPK, Kinase-Glo ATP luminescence, 1 h. Potency, µM (highest dose often 57.5 µM), inactives show top-dose activity change, negative = inhibition, most hits filed as inhibitors. 290,000 compounds, 0.37% hits. AID 1721; note: potency is the fitted concentration of half-maximal effect; % is set by controls: 0 for no effect and ±100 for the full control effect
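Kinase-Glo luminescence read after 1 h RT reaction of 0.1 nM LmPK with 0.5 mM PEP and 0.1 mM ADP. Activity scaled between uninhibited and enzyme-free controls.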
Cycloheximide cs: affects cycloheximide protein synthesis inhibition readout, counter-screen; AID 2314; max response, %; cell reporter, cycloheximide protein synthesis inhibition counterscreen; 300,000 compounds, 12% hits; in the data active = max response mostly above about 13%, no sharp cut-off; inactive = mostly below about 14%; note: read at 38.3 µM for the half of the compounds with a filed dose; 0% is about no effect
Giardia FBPA inh: Giardia lamblia aldolase inhibition. A8B2U2. purified Giardia FBPA. Potency, µM (titrated, usually from 59.6 µM), for the others: at the top dose activity, negative = inhibition, most hits filed as inhibitors. 290,000 compounds, 0.71% hits. AID 2451; note: potency is the fitted concentration of half-maximal effect; % is set by controls: 0 for no effect and ±100 for the full control effect; nearly all actives have a fitted effect of over 55% in size
Target sequence (A8B2U2 whole entry, looked up): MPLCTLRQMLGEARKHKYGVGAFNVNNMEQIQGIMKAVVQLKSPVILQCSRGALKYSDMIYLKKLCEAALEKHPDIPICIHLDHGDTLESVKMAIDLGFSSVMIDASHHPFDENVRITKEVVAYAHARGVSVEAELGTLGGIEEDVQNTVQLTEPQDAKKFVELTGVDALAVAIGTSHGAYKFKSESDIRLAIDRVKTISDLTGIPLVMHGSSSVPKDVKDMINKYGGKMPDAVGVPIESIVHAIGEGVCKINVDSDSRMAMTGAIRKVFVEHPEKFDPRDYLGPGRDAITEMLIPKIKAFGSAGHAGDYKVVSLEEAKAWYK
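Giardia FBPA (40 nM reagent) was preincubated 10 min at RT with compound (up to 57.5 uM final), then substrate plus GAPDH/TPI/NAD/arsenate coupling system with diaphorase/resazurin was added; resorufin fluorescence (525/598 nm) was read after 20 min.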
An asterisk follows results filed as active; ? = inconclusive; nt = no result shown; + = active, no number. This excerpt belongs to a sample that is enriched for hits. Unless noted, calls come from the whole dose curve; as a rule, active = well fitted curve in the direction sought with a large enough effect; inconclusive = small, poorly fitted or top-dose-only effect, or another doubt; inactive = no such curve, though single readings can be large; an effect the other way counts as inactive or inconclusive.

SMILES | TbPYK inhibitor | RE007 growth inh | Shiga inhibitor | LmPK inhibitor | Cycloheximide cs | Giardia FBPA inh
CCOc1ccccc1NC(=O)N1c2ccccc2Sc2ccccc21 | -2.4% | nt | nt | nt | nt | nt
CC(C)(CC(=O)O)CC(=O)NNc1ncccc1C#N | -7.1% | -12.4% | -5.3 | -0.9% | -1.3 | 2.4%
COc1ccc(Br)cc1Cn1nnc(C(=O)Nc2ccc(C)cc2C)c1N | 1.3% | nt | nt | nt | nt | nt
Clc1ccccc1OCCSc1nnc(-c2cccs2)o1 | -2.1% | nt | nt | nt | nt | nt
Cc1ccc(C(=O)/C=C/Nc2ccc([N+](=O)[O-])cc2Br)cc1 | -11.5% | -3.4% | 77.0* | 5.3% | 67.3* | 9.2%
Cc1cc(C(=O)N/N=C/c2c3ccccc3cc3ccccc23)n[nH]1 | -0.1% | -18.4% | 21.2 | -5.2% | 10.3 | -1.6%
CCCCCCCOC(=O)C[N+](C)(C)CCOC1CC2CCC1(C)C2(C)C (centres undefined) | -9.1% | 27.0% | -0.4 | 4.7% | -2.4 | 5.8%
CCOc1cc(/C=N/Nc2cccc(C(=O)O)c2)ccc1OC(=O)c1ccccc1 | -3.3% | -12.1% | 185.7* | 2.5% | 61.5* | 6.2%
C[C@@H]1CCC2C(C)(C)C3CC21CC[C@@]3(C)O (some centres undefined) | nt | nt | nt | nt | nt | -3.3%
CC(=O)N1c2ccc(S(=O)(=O)NCC3CCC(C(=O)Nc4cc(C)ccn4)CC3)cc2CC1C (centres undefined) | 1.4% | -9.2% | 8.5 | 2.2% | 1.2 | ?
O=C(/C=C/c1cccc(Cl)c1)Nc1ccncc1 | 7.5% | 1.2% | 53.0* | 0.2% | 37.8* | 5.4%
O=[N+]([O-])c1ccc(-n2cnc3ccccc32)c([N+](=O)[O-])c1 | -0.5% | -1.2% | -3.3 | 18.7% | -0.6 | -16.0%
O=c1[nH][nH]c2c(N=Cc3ccccc3O)ccc(F)c12 | -17.5% | 6.4% | -21.0 | -22.9% | -3.1 | 6.29µM*
CC1C/C(=N/NC(=O)c2cccc(F)c2)c2ccc(O)cc2C1 (centres undefined) | -0.4% | -14.8% | + | 3.5% | 42.0* | 5.6%
CCC(C)(C(=O)NC1CCCCC1)N(Cc1ccco1)C(=O)CNC(=O)c1ccccc1 (centres undefined) | 4.7% | 5.6% | 13.5 | -6.8% | 31.1* | 6.8%
COCC1CCN(Cc2nc(COc3ccccc3)no2)C1 (centres undefined) | 0.7% | -14.1% | 31.1* | -1.6% | 15.1* | -2.9%
COc1ccc(C(=O)/C=C/Nc2ccc(S(=O)(=O)Nc3nc(C)cc(C)n3)cc2)cc1OC | -21.4% | -29.2% | -4.0 | 1.8% | 15.8* | -0.9%
CSc1c(CC(=O)Nc2ccccc2)n(C)c2ccccc12 | 1.7% | 6.0% | -11.0 | 2.8% | -2.2 | 17.6%
CCOc1ccc(N=C(C)C2=C(O)c3ccccc3C2=O)cc1 | -9.8% | -3.2% | 193.8* | -11.9% | 43.4* | -5.1%
COc1ccc(C2CC(=O)c3c([nH]c(C(=O)OC4CCCCCC4)c3C)C2)cc1 (centres undefined) | 1.6% | nt | nt | nt | nt | nt
CC(C)CCNC(=O)CN1C(=O)CN=C(c2ccccc2)c2ccccc21 | -2.9% | -19.5% | -3.3 | 0.4% | -3.7 | 1.9%
COc1c(C)cc(C(=O)C2CCCN(C(=O)c3csc(C)n3)C2)cc1C (centres undefined) | 3.9% | 5.2% | -8.3 | 0.1% | -2.5 | 7.5%
COc1cccc(NC(=O)c2ccncc2)c1 | 0.4% | -10.8% | 37.5 | -0.7% | 3.1 | -2.1%
CCOc1cc(/C=N/NC(=O)c2c(-c3ccccc3)noc2C)ccc1O | -8.0% | -7.2% | 3.3 | 5.9% | 3.0 | -0.1%
COc1ccc(NC(=O)N2CCCC(c3ccccc3)C2)cc1 (centres undefined) | -3.2% | 21.4% | 46.9 | 2.5% | 17.0* | -26.3%
SMILES | TbPYK inhibitor | RE007 growth inh | Shiga inhibitor | LmPK inhibitor | Cycloheximide cs | Giardia FBPA inh
O=C(COc1ccc2c(c1)OCO2)Nc1cccc(F)c1 | -5.0% | -9.8% | 100.9* | -0.7% | 34.6* | -3.8%
COCCCC1CCN(Cc2nc(-c3ccccc3)no2)CC1 | 2.4% | -5.8% | 75.9* | -0.3% | 22.7* | 7.0%
COc1ccc(/C=N/NC(=O)Cn2ccnc2C)cc1OC | -4.9% | 7.9% | -4.2 | 2.9% | -4.2 | 2.2%
O=C(NCCCN1CCOCC1)C(=O)N/N=C/c1ccccc1Cl | -1.0% | 1.4% | 21.4 | 0.6% | 18.8* | 2.7%
C/C(=N/OC(=O)CC(C)C)c1cc(-c2ccc(Cl)cc2)no1 | 6.7% | 2.6% | 124.3* | 0.8% | 15.2 | 3.4%
CC[C@]1(c2ccccc2)C(=O)N(C(=O)OC)N1C(=O)OC | 7.8% | 3.3% | -2.1 | -3.3% | 9.9 | -11.1%
